Data as given in the OligoGym collection.

target: F2R; experiment: pooled miR-30 sensor sort-seq; sequence = guide strand; details: shRNA

Going from TTACACATACATCACACTCTAT to TAGGATATCACATTCTGCTTTG, the sensor-assay potency score (higher = more potent) falls from -0.0427 to -0.448.

Going from TTCAGGGCTAAACTCTACCAAC to TTGGCTTATGTGTACAGTGTGT, the sensor-assay potency score (higher = more potent) rises from -1.3 to -0.314.

First: ACAAACAGCACATCTGCCGTGG
Second: TAGTACTAAGTCTTACCTCTTA
The sensor-assay potency score (higher = more potent) of the first is lower: -0.289 for the first, -0.241 for the second.

First: TTTCAGGATGAACACAACGATG
Second: TTTCATGGTCATTACCTCCTAG
The sensor-assay potency score (higher = more potent) of the first is lower: -1.75 for the first, 0.0335 for the second.

Compared with TAAACTTTTCTTTTTAACCTCC, TTAATAACTTAAACCTTGCCGT is lower in sensor-assay potency score (higher = more potent): 0.474 for the first, 0.203 for the second.

Going from ATAGACACATAACAGACCGTGG to TAATAGCTGATCTTAAAGGGGA, the sensor-assay potency score (higher = more potent) rises from -0.63 to -0.239.

target: FABP1; experiment: as above; details: shRNA

Compared with TTTTGAAAGTTGTCACCAGTTT, TTTGAAAGTTGTCACCAGTTTA is lower in sensor-assay potency score (higher = more potent): -0.569 for the first, -0.997 for the second.

First: TGAACTTGAAGTGCTTCCCATT
Second: TTTGGATCACTTTGGACCCAGC
The sensor-assay potency score (higher = more potent) of the first is higher: -0.823 for the first, -1.41 for the second.

First: TCCAACTGAACCACTGTCTTGA
Second: TTTCCTGGCTCTGCAGTTGGTA
The sensor-assay potency score (higher = more potent) of the first is higher: -0.148 for the first, -0.913 for the second.

First: TTGAGTTCGGTCACAGACTTGA
Second: TCTTGAAGACAATGTCACCCAA
The sensor-assay potency score (higher = more potent) of the first is lower: -0.0189 for the first, 0.0461 for the second.

First: TTATTGTCACCTTCCAACTGAA
Second: TTTTGGATCACTTTGGACCCAG
The sensor-assay potency score (higher = more potent) of the first is lower: -0.686 for the first, -0.408 for the second.

Compared with TGAACCACTGTCTTGACTTTCT, TTTTTGAAAGTTGTCACCAGTT is higher in sensor-assay potency score (higher = more potent): -0.394 for the first, -0.333 for the second.

Compared with AACCACTGTCTTGACTTTCTCC, TATTGTCACCTTCCAACTGAAC is lower in sensor-assay potency score (higher = more potent): -0.372 for the first, -1.49 for the second.

Going from TTGAAGACAATGTCACCCAATG to ATTCTCTTGAAGACAATGTCAC, the sensor-assay potency score (higher = more potent) rises from -1.17 to -0.0218.

Going from TTTATTGTCACCTTCCAACTGA to TTCCGGCAGACCGATTGCCTTC, the sensor-assay potency score (higher = more potent) falls from 0.758 to -1.36.

Compared with TTCCAACTGAACCACTGTCTTG, ACTGTCTTGACTTTCTCCCCTG is higher in sensor-assay potency score (higher = more potent): -1.23 for the first, -0.45 for the second.

Going from TTGTCTCCAGCTCACATTCCTC to TTCCTGGCTCTGCAGTTGGTAC, the sensor-assay potency score (higher = more potent) falls from -1.37 to -1.83.

In the case of TCGTTTTGGATCACTTTGGACC, the sensor-assay potency score (higher = more potent) is reported as -1.43.

target: FABP9; experiment: as above; details: shRNA

Compared with TTACTTTCCGGTTGTCTGCTGT, AACACTAATAGTTACTGTCGGT is lower in sensor-assay potency score (higher = more potent): -0.00906 for the first, -0.48 for the second.

Compared with TTGATTGTTGTCTCTTTGCCAA, TTACATTCCACTACCATTTTTT is lower in sensor-assay potency score (higher = more potent): -0.728 for the first, -0.986 for the second.

Work on TGTCCTGGAAAGAACTTTCTGT yielded a sensor-assay potency score (higher = more potent) of -0.208.
